# Data as given in PubChem BioAssay (NCATS).
# Values joined by “and” are separate entries in the source; they are usually repeats but may differ in a detail not shown here. Equal values may be shown once. Unmarked numbers belong to inactive results. Records with an inconclusive call do not appear. A call without a number means that no potency is given here. Active and inactive are the calls of the source. Unless noted, the call rests on the fitted dose curve; in most records, active means well fitted curve in the direction sought with a large enough effect; inconclusive means small, poorly fitted or top-dose-only effect, or another doubt; inactive means no such curve, though single readings can be large; an effect the other way counts as inactive or inconclusive.
# Tests used:
# [1] = qHTS to identify inhibitors of the type 1 interferon - major histocompatibility complex class I in skeletal muscle: primary screen against the NCATS LOPAC collection (AID 1347405);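 further: lytic HiBiT luminescence reporting HLA-B protein level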; further: potency means the concentration at half of the fitted maximal effect
# Method in brief: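 After 24 h at 37 C with compounds (7-point, 1:4.3 dilutions, 46 uM top final) plus 4 ng/ml IFN-beta, luminescence from lytic HiBiT detection was measured. HLA-B*08:01 in C25cl48 myoblasts carried an endogenous C-terminal HiBiT tag; medium lacked dexamethasone.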
# [2] = qHTS to identify inhibitors of the type 1 interferon - major histocompatibility complex class I in skeletal muscle: primary screen against the NCATS Pharmaceutical Collection (AID 1347407);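 further: luminescence of HiBiT knocked into endogenous HLA-B as interferon-induced MHC class I level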
# Method in brief: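 Immortalized human myoblasts (C25cl48) with HiBiT knocked into endogenous HLA-B*08:01 were stimulated with 4 ng/ml IFN-beta and treated with compounds (8-point, 1:5, top 46 uM final) for 24 h at 37 C; HiBiT lytic luminescence read.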
# [3] = target: Protein phosphatase 1D (Homo sapiens) (UniProt O15297); assay: RapidFire Mass Spectrometry qHTS Assay for Modulators of WT P53-Induced Phosphatase 1 (WIP1) (AID 1347424);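 further: amount of dephosphorylated VEPPL-S-QETFS peptide product formed by WIP1; series mostly up to about 63 µM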
# Method in brief: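 RapidFire mass spectrometry measured dephosphorylated peptide after 5 min room-temperature reaction of 2 uM VEPPL-pS-QETFS with 10 nM WIP1 (50 mM Tris-HCl pH 7.5, 30 mM MgCl2, 0.1 mM EGTA, BSA), following 1 hr compound preincubation; 1 uM isotope-labelled product standard.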
# [4] = target: Protein phosphatase 1D (Homo sapiens) (UniProt O15297); assay: Rhodamine-PBP qHTS Assay for Modulators of WT P53-Induced Phosphatase 1 (WIP1) (AID 1347425)
# Method in brief: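 The read-out is the change in Rhodamine-PBP fluorescence (f1 - f0, ex 525/em 598 nm) as Pi is released, read each minute for 11 min. Final reaction: 5 nM WIP1, 10 uM phosphopeptide VEPPL-pS-QETFS, 10 uM Rh-PBP, 50 mM Tris-HCl pH 7.5, 30 mM MgCl2. Compound was preincubated with enzyme for 1 hour at room temperature.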
# [5] = Validation qHTS assay for inhibitors of Activation Induced Cytidine Deaminase (AID): UDG Counterscreen signal (AID 1347427)
# Method in brief: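 Fluorescence at 560 nm excitation, 665 nm emission reports UDG signal after 250 mM NaOH (2x) addition and 30 min. Enzymes (AID 1 uM, UDG 2 U/mL, at 4/3x) preincubated 10 min with compound, then 4 h with 4x 250 nM DJC20/DJC23 substrate at room temperature.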
# [6] = target: Single-stranded DNA cytosine deaminase (Homo sapiens) (UniProt Q9GZX7); assay: Validation qHTS assay for inhibitors of Activation Induced Cytidine Deaminase (AID): AID signal (AID 1347429)
# Method in brief: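 Compounds (final up to 114 uM) preincubated with AID plus UDG; 250 nM DJC20/DJC23 substrate mix (4x stock) added, 4 hr at room temperature, then NaOH, 30 min. Read 1 fluorescence at 540 nm excitation, 590 nm emission.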
# [7] = Primary qHTS for inhibitors of La Crosse Virus (LACV) - induced cell death in SH-SY5Y cells (AID 1508616);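 further: top concentration of the series differs between compounds; higher means more rescue of cells from virus-induced death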
# Method in brief: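 Rescue of virus-induced death was read as ATPLite luminescence after 6 days at 37C, scaled between DMSO wells with LACV and without virus. Cells were SH-SY5Y, 6000/well, infected at 0.01 MOI after compound addition.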
# [8] = target: Calcium and integrin-binding protein 1 (Homo sapiens) (UniProt Q99828); assay: Validation qHTS for Identification of Calcium Integrin Binding protein 1 (CIB1) Competitor (AID 1508618)
# Method in brief: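 CIB1-GST (1 uM final) incubated 15 min at room temperature with compounds (up to 114 uM), then FITC-labelled alphaIIb peptide (100 nM) added. FP read (Ex 480/Em 540) after 15 min, pH 7.4 buffer containing 5 mM CaCl2.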
# [9] = target: Calcium and integrin-binding protein 1 (Homo sapiens) (UniProt Q99828); assay: Primary qHTS for Identification of Calcium Integrin Binding Protein 1 (CIB1) Competitor (AID 1508620);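 further: GST tagged CIB1 binding a fluorescein labelled alphaIIb integrin peptide tracer; top concentration of the series differs between compounds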
# Method in brief: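 CIB1-GST (1 uM final) and compound incubated 15 min at room temperature before adding FITC-alphaIIb peptide tracer (100 nM final). Competition for binding read by fluorescence polarization (ex 480, em 540) after another 15 min at room temperature.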
# [10] = Counterscreen qHTS for small molecule stabilizers of the endoplasmic reticulum resident proteome: GLuc-NoTag assay (AID 1508627); further: potency means the concentration at half of the fitted maximal effect
# Method in brief: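 Counterscreen line: SH-SY5Y-GLuc-NoTag cells, treated with compound 19 hr before a 4 hr, 100 nM thapsigargin calcium depletion. Secreted Gaussia luciferase in the medium was measured by luminescence after coelenterazine was added (0.07x final), with cells unlysed.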
# [11] = Cell Viability qHTS for small molecule stabilizers of the endoplasmic reticulum resident proteome (AID 1508629); conditions: cell viability counter-screen, 100 nM thapsigargin for final 4 h;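 further: human SH-SY5Y neuroblastoma cells carrying the GLuc-SERCaMP reporter; compound exposure about 46 h in total before the viability read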
# [12] = target: Cytochrome P450 2D6 (Homo sapiens) (UniProt P10635); assay: Cytochrome P450 family 2 subfamily D member 6 (CYP2D6) small molecule antagonists: luciferase biochemical (cell-free) qHTS assay (AID 1645840; active means well fitted curve in the direction sought with a large enough effect in the repeat runs; an effect the other way counts as inactive or inconclusive; further: nearly all actives have a fitted effect of over 55% in size; further: potency means the concentration at half of the fitted maximal effect)
# Method in brief: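 P450-Glo CYP2D6 system: proluciferin substrate converted by enzyme to luciferin, read by luminescence proportional to activity. Enzyme-substrate mix with compound 10 min at room temperature, then NADPH regeneration 1 h before detection reagent.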
# Papain (Carica papaya) = Papain (Carica papaya) (UniProt P00784); assay: Primary qHTS assay for inhibitors of the protease papain (AID 1645873);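 further: papain turnover of Z-FR-AMC read as the AMC fluorescence gain over 10 min; series mostly up to about 50 µM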
# [13] = Primary qHTS for small molecule stabilizers of the endoplasmic reticulum resident proteome: Secreted ER Calcium Modulated Protein (SERCaMP) assay (AID 1508630)
# Method in brief: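 The SH-SY5Y reporter protocol was run at 3 concentrations up to 38.3 uM (primary) or 11 concentrations (follow-up): 16 h compound, 100 nM thapsigargin for 4 h, then extracellular luciferase luminescence.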
# [14] = A High-Content qHTS Against Drug Library for the Identification of Small Molecules that Inhibit DYT1 Early Onset Primary Dystonia-Associated Cell Pathology (AID 1645839; calls by dose curve; further: series mostly up to about 46 µM)
# Method in brief: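 High-content imaging quantified EGFP-TorsinA mislocalization in HEK293-derived cells inducibly expressing DYT1 mutant torsinA, after 48 h exposure to compound given together with tetracycline induction. Cell count served as a toxicity channel alongside %pathology.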
# [15] = target: Cytochrome P450 2C9 (Homo sapiens) (UniProt P11712); assay: Cytochrome P450 family 2 subfamily C member 9 (CYP2C9) small molecule antagonists: luciferase biochemical (cell-free) qHTS assay (AID 1645842; active means well fitted curve in the direction sought with a large enough effect in the repeat runs; an effect the other way counts as inactive or inconclusive; further: nearly all actives have a fitted effect of over 55% in size; further: potency means the concentration at half of the fitted maximal effect)
# Method in brief: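 P450-Glo CYP2C9 system: proluciferin substrate with enzyme in mix containing 0.4% BSA, 10 min at room temperature, then NADPH regeneration solution added and incubated 1 h at 37C. Detection reagent stopped reaction; luminescence read after 20 min as RLU.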
# [16] = qHTS for inhibitors of adenylyl cyclases using a fission yeast platform: a pilot screen against the NCATS LOPAC library (AID 1347410)
# Method in brief: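 S. pombe CHP2027 (AC9-GNAS-PDE4D2) carrying a PKA-repressed fbp1-GFP reporter was exposed to LOPAC compounds (final up to 57 µM) for 18 h at 30C in the dark, in EMM with histidine, lysine and uracil; GFP gain-of-signal read by laser scanning cytometry.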
# Chain of Protein phosphatase 1D (Homo sapiens) (O15297 whole entry, looked up): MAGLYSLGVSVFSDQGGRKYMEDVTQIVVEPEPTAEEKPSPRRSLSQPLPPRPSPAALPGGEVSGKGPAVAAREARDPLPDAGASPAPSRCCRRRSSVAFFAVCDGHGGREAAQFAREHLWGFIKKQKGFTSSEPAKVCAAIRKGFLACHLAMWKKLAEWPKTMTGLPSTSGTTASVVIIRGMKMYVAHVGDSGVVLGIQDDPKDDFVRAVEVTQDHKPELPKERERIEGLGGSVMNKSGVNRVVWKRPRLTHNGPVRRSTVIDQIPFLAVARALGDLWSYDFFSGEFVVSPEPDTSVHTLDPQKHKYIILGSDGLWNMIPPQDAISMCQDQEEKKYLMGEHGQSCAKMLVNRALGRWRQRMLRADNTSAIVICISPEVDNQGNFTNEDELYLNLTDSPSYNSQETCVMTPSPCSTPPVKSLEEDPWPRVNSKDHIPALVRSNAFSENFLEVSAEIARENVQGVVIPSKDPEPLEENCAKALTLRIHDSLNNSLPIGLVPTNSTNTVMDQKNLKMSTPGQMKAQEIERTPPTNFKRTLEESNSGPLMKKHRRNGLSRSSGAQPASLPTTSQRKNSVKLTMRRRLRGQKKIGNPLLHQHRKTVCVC
# Chain of Papain (Carica papaya) (P00784 whole entry, looked up): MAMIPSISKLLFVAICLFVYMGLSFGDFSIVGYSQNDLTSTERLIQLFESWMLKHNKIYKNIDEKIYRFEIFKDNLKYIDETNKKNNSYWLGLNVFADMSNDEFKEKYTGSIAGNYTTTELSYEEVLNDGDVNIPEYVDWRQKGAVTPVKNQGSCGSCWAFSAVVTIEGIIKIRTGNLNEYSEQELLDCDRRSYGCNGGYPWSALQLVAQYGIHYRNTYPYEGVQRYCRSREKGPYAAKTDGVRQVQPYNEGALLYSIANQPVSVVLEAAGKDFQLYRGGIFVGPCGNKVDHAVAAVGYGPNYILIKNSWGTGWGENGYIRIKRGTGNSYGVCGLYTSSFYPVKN
# Chain of Cytochrome P450 2C9 (Homo sapiens) (P11712 whole entry, looked up): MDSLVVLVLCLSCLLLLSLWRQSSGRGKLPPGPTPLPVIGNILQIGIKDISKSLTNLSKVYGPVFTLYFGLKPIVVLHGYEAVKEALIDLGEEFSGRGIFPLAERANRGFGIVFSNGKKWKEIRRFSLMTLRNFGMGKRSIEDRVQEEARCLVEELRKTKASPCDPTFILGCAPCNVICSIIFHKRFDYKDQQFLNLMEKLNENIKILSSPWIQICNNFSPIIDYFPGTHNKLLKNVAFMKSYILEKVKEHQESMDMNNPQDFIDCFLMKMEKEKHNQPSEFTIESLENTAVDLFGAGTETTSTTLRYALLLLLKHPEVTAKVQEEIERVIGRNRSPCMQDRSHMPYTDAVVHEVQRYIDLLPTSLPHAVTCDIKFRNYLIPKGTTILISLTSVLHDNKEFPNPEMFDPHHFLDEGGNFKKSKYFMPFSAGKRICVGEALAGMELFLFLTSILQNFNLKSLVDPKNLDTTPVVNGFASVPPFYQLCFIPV
# Chain of Cytochrome P450 2D6 (Homo sapiens) (P10635 whole entry, looked up): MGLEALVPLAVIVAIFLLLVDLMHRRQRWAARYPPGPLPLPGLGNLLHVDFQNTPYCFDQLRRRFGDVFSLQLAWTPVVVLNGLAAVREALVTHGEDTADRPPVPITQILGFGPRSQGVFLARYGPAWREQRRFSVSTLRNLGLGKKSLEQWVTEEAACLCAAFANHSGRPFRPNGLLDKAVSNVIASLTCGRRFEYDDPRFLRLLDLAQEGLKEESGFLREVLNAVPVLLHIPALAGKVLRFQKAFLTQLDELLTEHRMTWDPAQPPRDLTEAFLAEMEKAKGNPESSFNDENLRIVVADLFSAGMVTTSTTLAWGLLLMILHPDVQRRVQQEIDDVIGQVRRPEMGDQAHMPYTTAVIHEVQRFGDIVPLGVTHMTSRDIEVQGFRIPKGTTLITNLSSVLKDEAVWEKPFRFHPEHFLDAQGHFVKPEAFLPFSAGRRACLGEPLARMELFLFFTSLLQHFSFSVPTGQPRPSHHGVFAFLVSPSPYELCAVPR
# Chain of Calcium and integrin-binding protein 1 (Homo sapiens) (Q99828 whole entry, looked up): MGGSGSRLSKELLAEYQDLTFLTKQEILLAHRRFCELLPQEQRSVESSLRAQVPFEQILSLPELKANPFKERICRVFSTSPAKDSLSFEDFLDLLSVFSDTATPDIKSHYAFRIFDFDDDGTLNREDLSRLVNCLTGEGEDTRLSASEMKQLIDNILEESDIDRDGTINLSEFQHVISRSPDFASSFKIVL
# Chain of Single-stranded DNA cytosine deaminase (Homo sapiens) (Q9GZX7 whole entry, looked up): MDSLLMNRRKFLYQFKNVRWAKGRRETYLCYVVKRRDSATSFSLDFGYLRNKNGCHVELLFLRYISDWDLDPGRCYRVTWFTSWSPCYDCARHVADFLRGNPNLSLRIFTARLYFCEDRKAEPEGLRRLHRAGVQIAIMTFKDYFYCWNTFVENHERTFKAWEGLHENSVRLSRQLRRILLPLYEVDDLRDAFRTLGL
SMILES,Potency [1],Potency [2],Potency [3],outcome [4],outcome [5],Potency [6],Potency [7],outcome [8],Potency [9],Potency [10],max response [11] [%],Potency [12],Potency (Papain (Carica papaya)),Potency [13],Potency [14],Potency [15],outcome [16]
CCc1cccc(N(C)C(N)=Nc2cccc3ccccc23)c1,inactive,inactive,inactive,inactive,inactive,inactive,inactive,inactive,inactive,39.8 µM (active),-28.6,0.11 µM (active),inactive,–,–,–,–
Cc1ccc(S(=O)(=O)NC(=O)NN2CCCCCC2)cc1,inactive,inactive,inactive,inactive,inactive,inactive,inactive,inactive,inactive,–,–,–,inactive,inactive,–,–,–
COc1ccc(CN(CCN(C)C)c2ccccn2)cc1,inactive,inactive,inactive,inactive,–,–,inactive,inactive,inactive,–,–,195 nM (active) and 213 nM (active),inactive,inactive,inactive,inactive,–
CCOC(=O)C1=C(C)NC(C)=C(C(=O)OC)C1c1cccc([N+](=O)[O-])c1 (stereo not drawn),12.6 µM (active),–,inactive,–,inactive,inactive,inactive,–,inactive,–,–,13.8 µM (active),inactive,inactive,inactive,0.436 µM (active),inactive
Cc1nc2c([nH]1)c(=O)n(C)c(=O)n2Cc1ccco1,inactive,inactive,–,inactive,inactive,inactive,inactive,inactive,inactive,–,–,–,inactive,inactive,–,inactive,–
CC(N=C(NC#N)Nc1ccncc1)C(C)(C)C (stereo not drawn),inactive,inactive,–,inactive,inactive,–,inactive,inactive,inactive,–,–,21.9 µM (active),inactive,inactive,inactive,3.89 µM (active),–
Cc1ccc(Cl)c(Nc2ccccc2C(=O)O)c1Cl,inactive,inactive,–,–,inactive,–,inactive,–,inactive,–,–,inactive,–,inactive,–,–,–
COc1cc2c(cc1OC)-c1cc(=Nc3c(C)cc(C)cc3C)n(C)c(=O)n1CC2,–,–,inactive,inactive,inactive,–,inactive,inactive,inactive,–,–,12.3 µM (active),–,–,–,0.49 µM (active),inactive
CC(C)(Oc1ccc(CCNC(=O)c2ccc(Cl)cc2)cc1)C(=O)O,–,–,inactive,inactive,inactive,–,inactive,inactive,inactive,–,–,inactive,inactive,inactive,–,–,–
Cc1ccc(/C(=C\CN2CCCC2)c2ccccn2)cc1,–,–,inactive,inactive,inactive,inactive,inactive,inactive,inactive,–,–,–,inactive,–,–,inactive,–
C[C@H](CS)C(=O)N1CCC[C@H]1C(=O)O,–,–,inactive,inactive,–,–,inactive,–,–,–,–,inactive,–,inactive,–,inactive,inactive
COC(=O)C1=C(C)NC(C)=C(C(=O)OCCN(C)Cc2ccccc2)C1c1cccc([N+](=O)[O-])c1 (stereo not drawn),–,inactive,–,–,inactive,inactive,inactive,–,inactive,–,–,–,inactive,–,–,–,–
Cc1nnc(SCC2=C(C(=O)O)N3C(=O)[C@@H](NC(=O)Cn4cnnn4)[C@H]3SC2)s1,–,–,inactive,inactive,–,–,inactive,–,–,–,–,–,inactive,inactive,inactive,inactive,inactive
CN(C)CCCN1c2ccccc2Sc2ccc(C(F)(F)F)cc21,–,inactive,inactive,inactive,inactive,inactive,inactive,–,–,–,–,0.0977 µM (active),inactive,inactive,–,inactive,inactive
OCCN1CCN(CC/C=C2/c3ccccc3Sc3ccc(C(F)(F)F)cc32)CC1,inactive,–,–,inactive,inactive,inactive,inactive,inactive,inactive,–,–,6.92 µM (active),inactive,inactive,–,–,inactive
